For 97 compounds, inhibition results are on record in PubChem BioAssay AID619 (University of Pittsburgh Molecular Library Screening Center, 2007).

Screen size: about 97,000 compounds; about 520 (0.54%) were called active.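 The calls were made as follows: active = inhibition of 50% or more in the single-concentration screen; inactive = inhibition below 50%.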 The full list was thinned out, with actives kept by preference.

Serine/threonine-protein kinase PLK1 (Homo sapiens), sequence (P53350 whole entry, looked up): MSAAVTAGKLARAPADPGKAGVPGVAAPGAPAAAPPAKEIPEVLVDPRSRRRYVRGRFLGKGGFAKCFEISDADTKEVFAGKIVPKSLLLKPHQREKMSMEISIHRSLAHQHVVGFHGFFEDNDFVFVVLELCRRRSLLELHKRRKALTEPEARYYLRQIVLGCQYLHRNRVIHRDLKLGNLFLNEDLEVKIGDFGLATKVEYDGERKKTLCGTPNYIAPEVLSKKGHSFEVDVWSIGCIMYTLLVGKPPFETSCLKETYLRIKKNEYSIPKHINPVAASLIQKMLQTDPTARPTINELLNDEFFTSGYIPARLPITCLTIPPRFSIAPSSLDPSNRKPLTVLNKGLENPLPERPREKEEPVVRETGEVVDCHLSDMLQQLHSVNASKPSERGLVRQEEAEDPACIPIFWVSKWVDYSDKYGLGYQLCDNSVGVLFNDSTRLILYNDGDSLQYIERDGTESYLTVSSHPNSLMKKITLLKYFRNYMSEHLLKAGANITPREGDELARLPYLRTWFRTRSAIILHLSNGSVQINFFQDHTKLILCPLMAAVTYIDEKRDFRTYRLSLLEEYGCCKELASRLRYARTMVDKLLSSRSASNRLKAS

The test concerns the target Serine/threonine-protein kinase PLK1 (Homo sapiens) (UniProt P53350). Nature of the test: human PLK1 kinase inhibitors, primary screen, biochemical, TR-FRET (AID 619).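 Also: 0% = DMSO max control and 100% = H-89 dihydrochloride min control.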 To be noted: recombinant PLK1 kinase, TR-FRET peptide phosphorylation; at 10 µM; active compounds read high. In general terms: In TR-FRET formats the signal depends on donor and acceptor labels being close together.
For `COc1ccc(-c2nc(CS(=O)CC(=O)NCc3cccnc3)c(C)o2)cc1OC` (configuration not stated), the inhibition is 78.2% (active).
In the case of `CCOc1[nH]n(-c2ccc(Cl)cc2)c(=O)c1C=Nc1ccc(O)cc1` it was -12.9% (inactive).
As to `O=C(CN1C(=O)c2ccccc2S1(=O)=O)N1CCc2ccccc21`, the inhibition is -11.2% (inactive).
Consider `COc1ccc(CCN2C(=O)C3CC=C(C)CC3C2=O)cc1OC` (configuration not stated), for which the inhibition was -10.2% (inactive).
To `COc1ccc(Nc2nc(Cl)nc(NCc3ccco3)n2)cc1` belongs -10.4% (inactive).
Regarding `FC(F)(F)c1cc(C(F)(F)F)c2ccc(N3CCN(c4ccccc4)CC3)nc2n1`, the inhibition is -4.18% (inactive).
To `COc1ccc(CC(=O)Nc2sc(Cc3ccccc3)c(C)c2C(N)=O)cc1` belongs -12% (inactive); to `N#CCCN(CCC#N)c1nnc(-c2ccccc2)s1`, -13.8% (inactive).
In the case of `Cc1ccc2nc(SC(C)C(=O)NCc3ccco3)[nH]c2c1` (configuration not stated) it was 1.32% (inactive); in that of `COc1ccc(-n2c(SCC(=O)NCc3ccco3)nnc2-c2c[nH]c3ccccc23)cc1`, -3.5% (inactive).
In the case of `COC(=O)C1=C(C)N=C2SC(C)C(=O)N2C1/C=C/c1ccccc1` (configuration not stated) it was -12.6% (inactive); in that of `CCOC(=O)Cc1csc(NC(NC(=O)OCC)(C(F)(F)F)C(F)(F)F)n1`, -10.9% (inactive); in that of `CNC(=O)CSc1nnc(CCc2ccccc2)n1-c1ccccc1`, -5.54% (inactive).
With `COc1ccc2[nH]cc(/C=C(/C#N)S(=O)(=O)c3ccccc3)c2c1`, the inhibition was 0.68% (inactive).
In the case of `CC1CCN(S(=O)(=O)c2ccc(S(=O)(=O)NCc3ccco3)cc2)CC1` it was -3.69% (inactive).
To `O=C(Nc1nnc(SCc2c(Cl)cccc2Cl)s1)C1CCCO1` (configuration not stated) belongs 2.16% (inactive).
In the case of `O=S(=O)(c1cnccc1N1CCN(/N=C/c2ccc(Br)cc2)CC1)N1CCCCC1` it was -2.5% (inactive); in that of `COCCCNC(=O)CN1CCN(Cc2ccccc2Cl)C1=O`, -2.49% (inactive); in that of `O=C(CSCc1ccc([N+](=O)[O-])cc1)Nc1cccc(C(=O)Nc2ccccc2C(=O)O)c1`, -6% (inactive).
For the compound `Cc1cccc(N(CC(=O)N2CCOCC2)S(C)(=O)=O)c1`, the inhibition was -16.7% (inactive).
As to `O=C(Nc1ccc2c(c1)CCC2)c1cccc(S(=O)(=O)N2CCN(c3ccc(F)cc3)CC2)c1`, the inhibition is -5.86% (inactive).
Consider `CCc1ccc2c(c1)cc(CN(C(=S)Nc1ccccc1Cl)C1CC1)c1nnnn12`, for which the inhibition is -115% (inactive).
In the case of `CC(C)(C)N1CC(c2nc3ccccc3n2Cc2ccc(F)cc2)CC1=O` (configuration not stated) it was -8.27% (inactive); in that of `CN(C(=O)CSc1nnc(N)s1)c1c(N)n(Cc2ccccc2)c(=O)[nH]c1=O`, -0.95% (inactive); in that of `c1ccc(CCC2=NCCn3cccc32)cc1`, -1.03% (inactive).
Consider `Cc1ccnc(N2C(=O)c3ccccc3C2Nc2ccc3c(c2)OCCO3)c1` (configuration not stated), for which the inhibition is 75.7% (active).
In the case of `CC(C)C[C@@H](N)c1nnc(SCC(=O)c2ccc(Cl)cc2)o1` it was -3.08% (inactive).
To `Fc1ccccc1COc1ccccc1CNCc1ccncc1` belongs -5.47% (inactive).
As for `O=C(CO/N=C/c1ccccc1O)NNC(=O)c1ccccc1Cl`, the inhibition was -11.5% (inactive).
In the case of `Cc1cc(C)c2nc(NC(=O)C3CCCO3)sc2c1` (configuration not stated) it was -2.38% (inactive); in that of `Cc1ccc(S(=O)(=O)NCC(=O)N2CCN(c3ccccn3)CC2)cc1`, -12% (inactive); in that of `Cc1ccccc1CSCCNC(=O)c1ccc(N(C)S(=O)(=O)c2ccccc2)cc1`, 57.1% (active).
To `CSc1nc(C)nc2c1c(=O)n(C)c(=O)n2C` belongs 68.3% (active); to `CCOc1ccc(CN(Cc2ccco2)S(=O)(=O)c2ccc(-n3cnnn3)c(OC)c2)cc1`, -4.62% (inactive).
In the case of `CCCc1nnc(NC(=O)c2cccs2)s1` it was -6.49% (inactive).
Take `COC(=O)c1ccc(CSc2nnc(NC(C)C)s2)cc1`: the inhibition was -15% (inactive).
To `Cn1c(=O)c2c(SCC(=O)N3CCOCC3)nc(C3CC3)nc2n(C)c1=O` belongs 36.6% (inactive).
As to `C=CCNc1nc(N)c(C(=C(C#N)C#N)c2ccccc2)s1`, the inhibition was -9.14% (inactive).
To `CC(C)=CC(=O)Nc1nnc(-c2ccc(F)cc2)s1` belongs -17.5% (inactive); to `COc1ccc2ccccc2c1CNCc1ccccn1`, -6.16% (inactive); to `CCSc1nnc(NC(=O)Cc2ccccc2OC)s1`, -15.2% (inactive).
In the case of `CN(Cc1ccccc1)C(=O)COc1ccccc1` it was -6.87% (inactive).
In the case of `CCCc1nc(NCc2ccc3c(c2)OCO3)c2nnn(Cc3ccccc3Cl)c2n1` it was -9.3% (inactive).
Take `COc1ccc(-n2cnc3cc(NCc4ccco4)ccc32)cc1`: the inhibition is -1.91% (inactive).
In the case of `CCOc1ccccc1C1CC(c2ccc(Cl)cc2)Nc2nc(N)nn21` (configuration not stated) it was -12.7% (inactive); in that of `COc1ccc(C(C#N)N2N=C(C)CC2(C)C)cc1` (configuration not stated), -2.1% (inactive).
To `CCC(=O)NCCc1nc2ccccc2n1CC` belongs -12.5% (inactive); to `CN(CCC#N)c1ncnc2scc(-c3ccccc3)c12`, 54.3% (active); to `COc1ccc(-c2nc(CS(=O)CC(=O)NCc3ccccn3)c(C)o2)cc1` (configuration not stated), -9.42% (inactive).
To `O=C(NCc1ccccn1)c1cc(-c2ccccc2Cl)on1` belongs -11.3% (inactive); to `Cc1[nH]n(-c2ccc([N+](=O)[O-])cc2)c(=O)c1C=NCCN1CCN(C(=O)c2ccccc2F)CC1`, -16.1% (inactive).
Turning to `CC1CCN(c2ccc(S(=O)(=O)Nc3cc(C(=O)O)cc(C(=O)O)c3)cc2[N+](=O)[O-])CC1`, the inhibition is -8.56% (inactive).
For the compound `COc1cccc(/C=N/NC(=O)C(=O)N2CCCC2)c1`, the inhibition is -9.34% (inactive).
In the case of `O=C(NCCCN1CCOCC1)c1cc2c(s1)CCC2`, the inhibition is 12.4% (inactive).
To `C=CCNC(=S)N/N=C/c1ccc(OCc2ccccc2)cc1` belongs 7.95% (inactive); to `CN1CCN(c2ccc([N+](=O)[O-])c(Sc3nc4ccccc4[nH]3)c2)CC1`, -5.67% (inactive).
On to `Cc1onc(-c2ccccc2)c1C(=O)N1CCOCC1`, for which the inhibition was -6.08% (inactive).
In the case of `C/C(=N/NC(=O)c1ccc(NC(=O)c2ccc(F)cc2)cc1)c1ccccc1` it was -9.91% (inactive); in that of `O=C(Nc1ccc2c(c1)OCCO2)C(c1ccc(F)cc1)N1CCCCC1` (configuration not stated), 1.96% (inactive); in that of `COc1ccccc1CNC(=O)c1ccc(SC)cc1OC`, -11.5% (inactive).
To `O=C(O)c1ccccc1NC(=S)NC(NC(=O)c1ccccc1[N+](=O)[O-])C(Cl)(Cl)Cl` (configuration not stated) belongs -10.3% (inactive); to `Oc1ccc(-c2onc3ccc(Cl)cc23)cc1`, 7.69% (inactive).
In the case of `CC1C/C(=N/NC(=O)c2cccs2)CC(C)(C)C1` (configuration not stated), the inhibition is -10.1% (inactive).
In the case of `Cc1ccc(C2=CSC3=NS(=O)(=O)CCN23)cc1C` it was -12.2% (inactive); in that of `CCC(C)Sc1nnc(-c2c[nH]c3ccccc23)n1CCOC` (configuration not stated), -10.2% (inactive); in that of `CCN1CCN(C(=O)c2cc3cc4ccc(OC)cc4nc3s2)CC1`, -4.82% (inactive).
In the case of `COc1cc(OC)c(-n2c(C)cc(C=O)c2C)cc1Cl`, the inhibition is -6.8% (inactive).
To `c1cncc(-c2nnc3n2C2(CCCCC2)Cc2ccccc2-3)c1` belongs -8.5% (inactive); to `O=C(CCS(=O)(=O)c1ccccc1)Nc1nc2c(s1)CCCC2`, 68.7% (active).
In the case of `CCC(C)(C)n1nnnc1CN1CCN(c2nc3ccc(C)cc3cc2C#N)CC1` it was -9.44% (inactive); in that of `Cc1cc(S(=O)(=O)NC2CCCCC2)ccc1OCC(=O)NCc1cccnc1`, -6.44% (inactive).
In the case of `CCCC(=O)C1CCN(Cc2ccccc2)CC1` it was -5.07% (inactive); in that of `O=C(Nc1ccc(F)c(Cl)c1)C1CCN(S(=O)(=O)c2cccnc2)CC1`, -7.65% (inactive).
On to `CCOc1ccccc1C1CC(c2ccccc2)Nc2nc(N)nn21` (configuration not stated), for which the inhibition was 64% (active).
For `CCCC(=O)n1nc(-c2ccccc2)nc1N`, the inhibition was -4.99% (inactive).
Consider `CC(=O)Nc1ccc(NC(=O)c2sc3nc4c(c(-c5ccc(C)cc5)c3c2N)CCC4)cc1`, for which the inhibition is -27.3% (inactive).
In the case of `Cc1onc(-c2ccccc2)c1C(=O)Nc1ccccc1C#N` it was 66.8% (active).
In the case of `CCCSc1nc2c(c(=O)n(C)c(=O)n2C)n1Cc1ccc(C)cc1` it was 6.87% (inactive); in that of `O=C(CNC(=O)Cc1ccccc1)NCC(=O)OCC(=O)c1ccccc1Cl`, -4.92% (inactive); in that of `CCCc1nc2scc(-c3ccc(C)cc3)c2c(=O)n1N`, 5.26% (inactive).
In the case of `Cc1cccc(N2C(=O)SC(N(CC(=O)O)c3cccc(C)c3)C2=O)c1` (configuration not stated) it was 68.7% (active).
Turning to `CCn1c(SCC(=O)Nc2ccc(OC)c(OC)c2)nnc1-c1c[nH]c2ccccc12`, the inhibition is -21.5% (inactive).
To `COc1nc(-c2ccc(Cl)cc2)ccc1-c1noc(-c2cccs2)n1` belongs -90.7% (inactive).
To `CCC(C)Sc1nc(C)nc2c1c(=O)n(C)c(=O)n2C` (configuration not stated) belongs 52.6% (active); to `CC(=O)C1=C(C)NC(=O)NC1c1cc(Br)ccc1OCC#N` (configuration not stated), -9.62% (inactive).
To `CCOC(=O)N1CCN(S(=O)(=O)c2ccc(C(=O)Nc3ccc(F)cc3F)cc2)CC1` belongs -7.78% (inactive).
As to `COC(=O)CNS(=O)(=O)c1ccc(OC)cc1`, the inhibition was -2.7% (inactive).
In the case of `CC1(C)Cc2c(sc3nc(SCC(=O)NCc4ccccc4)n(-c4ccccc4)c(=O)c23)CS1` it was -3.27% (inactive); in that of `CCOC(=O)c1cc(C#N)c(N2CCCCC2)nc1-c1ccccc1`, -7.56% (inactive).
Turning to `COc1ccc(NC(=O)Cn2nnc(C(=O)NCCc3ccc(OC)c(OC)c3)c2N)cc1`, the inhibition is -3.12% (inactive).
In the case of `N#CC1=C(N)N(c2ccccc2)C2=C(C(=O)CCC2)C1c1ccccc1` (configuration not stated) it was -9.12% (inactive); in that of `Cc1c(Nc2nc3ccccc3nc2NS(=O)(=O)c2cccs2)c(=O)n(-c2ccccc2)n1C`, -2.91% (inactive); in that of `CC1CSc2nnc(CCc3ccccc3)n21` (configuration not stated), 85.2% (active).
In the case of `Cc1ccc(-n2c(=O)cc(N3CCN(Cc4ccccc4)CC3)[nH]c2=O)cc1` it was -1.26% (inactive); in that of `Cc1ccccc1-n1c(C)cc(/C=N/NC(=O)c2ccc(CN3CCOCC3)cc2)c1C`, -16% (inactive); in that of `Cc1ccc(Cc2cnc(NC(=O)/C(C#N)=C/c3ccc(-c4cccc([N+](=O)[O-])c4)o3)s2)cc1`, -5.56% (inactive).
In the case of `Cc1cc(C)c(OCC(=O)N/N=C/c2ccco2)c(C)c1` it was 6.14% (inactive).

The inhibition is the relative decrease from the control value, in per cent.
